PubChem BioAssay (EPA / NIEHS)
Activity calls are given as the source filed them. The calls were made as follows: active = hit-call score of the fitted dose curve at least 0.9, where 1 is the maximum; inactive = score below 0.9.

Read-out: Alpha-fetoprotein (AFP) gene, AFP (gene 174)
Test: LTEA_HepaRG_AFP: Life Technologies and Expression Analysis (LTEA) Assay for Alpha-fetoprotein (AFP) gene using HepaRG (AID 2283472);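 as to AC50: AFP transcript by TaqMan qRT-PCR normalized to ACTB GAPDH and POLR2A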
Settings: mRNA level, 48 h; actives raise or lower the signal
In short: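 qRT-PCR (Fluidigm TaqMan) readout of AFP transcript, normalized to three housekeeping genes, fitted bidirectionally against 0.5% DMSO baseline. HepaRG cells received chemicals for 48 h in serum-free induction medium, top concentration 100 uM, half-log steps.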

SMILES | outcome | AC50
COP(=O)(NC(C)=O)SC (stereo not given) | inactive | 
CSc1nc(NC(C)C)nc(NC(C)C)n1 |  | 50 µM (active)
COP(=O)(OC)OC(Br)C(Cl)(Cl)Br (stereo not given) | inactive | 
CC(=NC#N)N(C)Cc1ccc(Cl)nc1 | inactive | 
CN1COCN(Cc2cnc(Cl)s2)C1=N[N+](=O)[O-] | inactive | 
COc1ccc(C(=CC(=O)N2CCOCC2)c2ccc(Cl)cc2)cc1OC | inactive | 
CNC(=O)ON=C(C)SC | inactive | 
CCOP(=S)(OCC)SCCSCC | inactive | 
COP(=O)(OC)C(O)C(Cl)(Cl)Cl (stereo not given) | inactive | 
CCOP(=O)(OCC)Oc1cc(C)nc(C(C)C)n1 | inactive | 
CCC(CC)Nc1c([N+](=O)[O-])cc(C)c(C)c1[N+](=O)[O-] |  | 50 µM (active)
CCOP(=S)(OCC)Oc1ccc([N+](=O)[O-])cc1 |  | 2.4 µM (active)
CC(C1CC1)C(O)(Cn1cncn1)c1ccc(Cl)cc1 (stereo not given) |  | 20.5 µM (active)
CNC(=O)ON=C(SC)C(=O)N(C)C | inactive | 
CNC(=O)Oc1cccc2c1OC(C)(C)O2 | inactive | 
CCc1cnc(C2=NC(C)(C(C)C)C(=O)N2)c(C(=O)O)c1 (stereo not given) | inactive | 
Cc1cc(C2CC2)nc(Nc2ccccc2)n1 | inactive | 
CCCSP(=O)(OCC)SCCC | inactive | 

SMILES | outcome | AC50
COc1cc(OC)nc(Sc2cccc(Cl)c2C(=O)O)n1 | inactive | 
CC1(C(=O)Nc2ccc(O)c(Cl)c2Cl)CCCCC1 | inactive | 
CSc1nnc(C(C)(C)C)c(=O)n1N | inactive | 
CCC(=O)Nc1ccc(Cl)c(Cl)c1 | inactive | 
CCOP(=O)(NC(C)C)Oc1ccc(SC)c(C)c1 (stereo not given) |  | 16.5 µM (active)
CC1=NNC(=O)N(/N=C/c2cccnc2)C1 | inactive | 
CSC1=N[C@@](C)(c2ccccc2)C(=O)N1Nc1ccccc1 |  | 35.2 µM (active)
CC(Oc1cccc(Cl)c1)C(=O)O (stereo not given) | inactive | 
CCCCOC(=O)c1ccccc1C(=O)O | inactive | 
CON=C(C(=O)OC)c1ccccc1CON=C(C)c1cccc(C(F)(F)F)c1 | inactive | 
CC[C@H](C)[C@H]1O[C@]2(C=C[C@@H]1C)C[C@@H]1C[C@@H](C/C=C(\C)[C@@H](O[C@H]3C[C@H](OC)[C@@H](O[C@H]4C[C@H](OC)[C@@H](NC)[C@H](C)O4)[C@H](C)O3)[C@@H](C)/C=C/C=C3\CO[C@@H]4[C@H](O)C(C)=C[C@@H](C(=O)O1)[C@]34O)O2 |  | 87.7 µM (active)
Nc1c(Cl)cc([N+](=O)[O-])cc1Cl |  | 39.3 µM (active)
CC(C)N(C(=O)SCC(Cl)=C(Cl)Cl)C(C)C | inactive | 
Cc1nn(-c2cc(NS(C)(=O)=O)c(Cl)cc2Cl)c(=O)n1C(F)F | inactive | 
C[Si](Cn1cncn1)(c1ccc(F)cc1)c1ccc(F)cc1 |  | 25.4 µM (active)
CNc1cnn(-c2cccc(C(F)(F)F)c2)c(=O)c1Cl |  | 22 µM (active)
C#CCC1=C(C)C(OC(=O)C2C(C=C(C)C)C2(C)C)CC1=O (stereo not given) |  | 81.1 µM (active)

Read-out: BCL2L11 (gene 10018)
Test: LTEA_HepaRG_BCL2L11: Life Technologies and Expression Analysis (LTEA) Assay for Bcl-2 (BCL2L11) gene using HepaRG (AID 2283473)
Settings: mRNA level, 48 h; actives raise or lower the signal
In short: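 Read-out is BCL2L11 transcript level by qRT-PCR, normalized to three housekeeping genes and fitted bidirectionally against 0.5% DMSO vehicle. HepaRG cells received chemicals for 48 h in serum-free induction medium, 100 uM down in half-log dilutions.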

SMILES | outcome | AC50
COP(=O)(NC(C)=O)SC (stereo not given) | inactive | 
CSc1nc(NC(C)C)nc(NC(C)C)n1 | inactive | 
CC(=NC#N)N(C)Cc1ccc(Cl)nc1 | inactive | 
CN1COCN(Cc2cnc(Cl)s2)C1=N[N+](=O)[O-] | inactive | 
COc1ccc(C(=CC(=O)N2CCOCC2)c2ccc(Cl)cc2)cc1OC | inactive | 
CNC(=O)ON=C(C)SC | inactive | 
CCOP(=S)(OCC)SCCSCC | inactive | 
COP(=O)(OC)C(O)C(Cl)(Cl)Cl (stereo not given) | inactive | 
CCOP(=O)(OCC)Oc1cc(C)nc(C(C)C)n1 | inactive | 
CCC(CC)Nc1c([N+](=O)[O-])cc(C)c(C)c1[N+](=O)[O-] | inactive | 
CCOP(=S)(OCC)Oc1ccc([N+](=O)[O-])cc1 | inactive | 
CC(C1CC1)C(O)(Cn1cncn1)c1ccc(Cl)cc1 (stereo not given) | inactive | 
CNC(=O)ON=C(SC)C(=O)N(C)C | inactive | 
CNC(=O)Oc1cccc2c1OC(C)(C)O2 | inactive | 
CCc1cnc(C2=NC(C)(C(C)C)C(=O)N2)c(C(=O)O)c1 (stereo not given) | inactive | 
Cc1cc(C2CC2)nc(Nc2ccccc2)n1 | inactive | 
CCCSP(=O)(OCC)SCCC | inactive | 
COc1cc(OC)nc(Sc2cccc(Cl)c2C(=O)O)n1 | inactive | 

SMILES | outcome | AC50
CC1(C(=O)Nc2ccc(O)c(Cl)c2Cl)CCCCC1 | inactive | 
CSc1nnc(C(C)(C)C)c(=O)n1N | inactive | 
CCC(=O)Nc1ccc(Cl)c(Cl)c1 | inactive | 
CCOP(=O)(NC(C)C)Oc1ccc(SC)c(C)c1 (stereo not given) | inactive | 
CC1=NNC(=O)N(/N=C/c2cccnc2)C1 | inactive | 
CSC1=N[C@@](C)(c2ccccc2)C(=O)N1Nc1ccccc1 |  | 12.6 µM (active)
CC(Oc1cccc(Cl)c1)C(=O)O (stereo not given) | inactive | 
CCCCOC(=O)c1ccccc1C(=O)O | inactive | 
CON=C(C(=O)OC)c1ccccc1CON=C(C)c1cccc(C(F)(F)F)c1 | inactive | 
C#CC(C)(C)NC(=O)c1cc(Cl)cc(Cl)c1 | inactive | 
CC[C@H](C)[C@H]1O[C@]2(C=C[C@@H]1C)C[C@@H]1C[C@@H](C/C=C(\C)[C@@H](O[C@H]3C[C@H](OC)[C@@H](O[C@H]4C[C@H](OC)[C@@H](NC)[C@H](C)O4)[C@H](C)O3)[C@@H](C)/C=C/C=C3\CO[C@@H]4[C@H](O)C(C)=C[C@@H](C(=O)O1)[C@]34O)O2 |  | 12.5 µM (active)
Nc1c(Cl)cc([N+](=O)[O-])cc1Cl |  | 50 µM (active)
CC(C)N(C(=O)SCC(Cl)=C(Cl)Cl)C(C)C | inactive | 
Cc1nn(-c2cc(NS(C)(=O)=O)c(Cl)cc2Cl)c(=O)n1C(F)F | inactive | 
C[Si](Cn1cncn1)(c1ccc(F)cc1)c1ccc(F)cc1 | inactive | 
CNc1cnn(-c2cccc(C(F)(F)F)c2)c(=O)c1Cl | inactive | 
C#CCC1=C(C)C(OC(=O)C2C(C=C(C)C)C2(C)C)CC1=O (stereo not given) | inactive | 
